Screening results: PubChem, ICCB-Longwood Screening Facility, Harvard Medical School
This is a sample that favours compounds with a hit; in the whole collection about 1.5% have one here.
Mtb MbtI inh: MbtI salicylate synthase inhibitors, primary screen, biochemical, fluorescence intensity. P9WFX0. purified MbtI enzyme, fluorescence intensity read-out. inhibition, % (concentration not given with the values). hit rate 0.89% among 100,000. AID 493033, 2011; in the data active = inhibition mostly above about 56%, no sharp cut-off; inactive = mostly below about 77%
Target sequence (P9WFX0 whole entry, looked up): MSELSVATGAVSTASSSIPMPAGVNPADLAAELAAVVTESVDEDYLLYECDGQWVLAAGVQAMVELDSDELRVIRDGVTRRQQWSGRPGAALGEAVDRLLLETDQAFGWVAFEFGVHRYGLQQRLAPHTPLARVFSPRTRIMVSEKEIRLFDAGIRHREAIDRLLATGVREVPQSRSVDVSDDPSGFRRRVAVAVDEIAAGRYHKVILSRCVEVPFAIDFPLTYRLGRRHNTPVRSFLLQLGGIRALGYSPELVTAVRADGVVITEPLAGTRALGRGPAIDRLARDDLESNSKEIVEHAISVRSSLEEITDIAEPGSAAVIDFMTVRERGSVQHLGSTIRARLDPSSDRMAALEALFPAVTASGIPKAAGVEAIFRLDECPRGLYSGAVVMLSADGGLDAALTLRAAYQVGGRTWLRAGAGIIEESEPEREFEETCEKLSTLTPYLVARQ
Polio RdRp inh: poliovirus RdRp elongation inhibitors, primary screen, biochemical, fluorescence polarization, total intensity. AID 588519, 2011. Genome polyprotein (Poliovirus type 1 (strain Mahoney)), P03300. hit rate 0.66% among 150,000. % elongation, % (compound at 16.7 µg/mL). poliovirus polymerase elongation; active compounds read low; in the data active = % elongation below about 90%
Mtb MenB inh: M. tuberculosis MenB inhibitors, primary screen, biochemical, absorbance; AID 540299, 2011; hit rate 0.43% among 100,000; 1,4-dihydroxy-2-naphthoyl-CoA synthase (Mycobacterium tuberculosis (strain ATCC 25618 / …; MenB enzyme assay, absorbance read-out; inhibition, % (no concentration beside the values); in the data active = inhibition above about 21%, passing the limit was not always enough
Starred values were filed as active, the others as inactive; i = inactive; . = not tested or not shown; ! = not confirmed by another sample.

SMILES	Mtb MbtI inh	Polio RdRp inh	Mtb MenB inh
NCCN1CCCC1=O	-3.3	105.0	28.2*
Cc1ccc(S(=O)(=O)c2ccccc2)cc1S	.	62.0*	-12.5
CC(=NCc1nnc(C)s1)c1cc2c(=O)n(C)c3ccccc3c2oc1=O	.	110.0	-13.9
S=C(Nc1ccc(Cl)cc1)NN1CCOCC1	-6.8	105.0	-17.9
O=c1c(Cl)c(Nc2ccc(F)cc2)cnn1-c1ccccc1	3.3	84.0*	2.5
OCCOCCNc1ncnc2sc(-c3ccccc3)cc12	i	99.0	-4.0
O=C(CC1Sc2ncnn2C1=O)Nc1ccc(Br)cc1 (stereo unspecified)	99.3*	.	.
CC(=C1C(=O)c2ccccc2C1=O)N1CCN(CCO)CC1	21.4	100.0	-7.2
Cc1cc(C)c(C)c(S(=O)O)c1C	3.2	83.0*	-36.3
CN1C(=O)S/C(=C/c2ccc(-c3ccc(C(=O)O)c(Cl)c3)o2)C1=O	-30.3	100.0	-47.8
CCCNC(=O)CC(c1cccs1)N1Cc2ccccc2C1=O (stereo unspecified)	-12.3	105.0	-19.3
CC1CCCC(C)N1NC(=O)c1ccc2c(c1)SC1=NS(=O)(=O)CCN12 (stereo unspecified)	0.8	102.0	-2.1
S=c1c(Cl)c(Cl)cnn1Cc1ccccc1	.	67.0*	-49.9
COC(=O)c1ccc(NC(=O)C(C)Sc2nc3c(c(=O)[nH]2)CCCC3)cc1 (stereo unspecified)	81.3*	102.0	-6.1
CN(C)CCNCc1ccc(-c2ccccc2)o1	12.8	102.0	61.2*
Nn1c(SCCC(=O)O)nnc1-c1ccccc1	-9.2	104.0	-12.7
CSc1sc(C(=O)Sc2ccccc2)c2c1S(=O)(=O)N(C)c1ccccc1-2	-6.0	99.0	-38.5
CSc1nsc(SC)c1NC(=O)OCC1CCCO1 (stereo unspecified)	.	88.0*	1.7
COc1cccc(C(C)NC(=O)c2ccccc2OC)c1 (stereo unspecified)	-4.8	102.0	-20.6
O=C(Nc1ccccc1-c1ccccc1)C1CCCO1 (stereo unspecified)	-3.5	100.0	1.1
Cn1cc(Br)c(N2C(=O)C=CC2=O)n1	94.7*	100.0	-12.3
Cc1nn(C)c(C)c1Nc1cnn(-c2ccccc2)c(=O)c1Cl	15.8	101.0	-8.2
CC(C)n1c(SCC(=O)Nc2ccccc2)nc2ccccc2c1=O	-5.2	97.0	-7.7
CC(C)c1ccc(C2C(C#N)=C(N)SC(N)=C2C#N)cc1	.	45.0	-30.9
CC(NS(C)(=O)=O)c1nc(-c2ccccc2)no1 (stereo unspecified)	4.1	100.0	-0.8
SMILES	Mtb MbtI inh	Polio RdRp inh	Mtb MenB inh
N#Cc1cccc(NC(=O)COC(=O)Cc2ccccc2)c1	-5.6	105.0	-26.1
CC(=O)N1CCC(N(C(=O)NC2CCCC2)C(C)C)CC1	-0.9	101.0	5.6
c1cncc(CNCCN2CCOCC2)c1	-8.0	102.0	65.4*
C1CCC(N=C(NC2C3CC4CC(C3)CC2C4)N2CCOCC2)CC1 (stereo unspecified)	.	98.0	-4.9
COc1ccc(C(=O)Nc2ccccc2C(=O)NC(C(=O)NCc2ccco2)C(C)C)cc1 (stereo unspecified)	-36.2	101.0	30.3*
NNc1ncnc2ccccc12	6.0	106.0	-43.5
O=C1CC(Sc2ccccc2)C(=O)N1c1ccccc1 (stereo unspecified)	64.5*	103.0	1.9
CCCCC(=O)c1ccc(C)[nH]c1=S	.	103.0	-2.9
CCn1c(=O)c2cc(C(=O)N(Cc3ccccc3)C(C)C)sc2c2ccccc21	38.5	100.0	-9.9
COc1ccc(C2=C(C)C(=O)N(Cc3ccc(C(=O)Nc4cccc(F)c4)cc3)S2(=O)=O)cc1	.	108.0	.
Fc1ccccc1Cn1c(CSC2=NCCN2)nc2ccccc21	-13.9	.	.
CC1SC(c2ccc(F)cc2)NC1=O (stereo unspecified)	.	106.0	-17.1
COC(=O)C(N)C12CC3CC(CC(C3)C1)C2 (stereo unspecified)	3.1	101.0	17.2
Cc1ccc(C(=O)N2CCc3ccccc3C2)cc1	.	103.0	3.6
N#Cc1ccccc1OCC(=O)OC1CCOC1=O (stereo unspecified)	5.2	102.0	10.4
C#CCSc1nc2ccccc2c(=O)[nH]1	86.8	100.0	-29.7
Nc1ccccc1C(=O)CSc1ccccn1	58.1	101.0	-64.6
COc1ccc(OC)c(NC(=O)c2ccc3c(c2)CCCN3S(C)(=O)=O)c1	17.6	103.0	-1.8
FC(F)(F)c1cc(C(F)(F)F)n2[nH]c(=S)nc2n1	95.7*	98.0	-102.6
CN(C)CC(C)(C)CNc1ncnc2sccc12	3.5	118.0	5.3
CCCCn1c(=O)[nH][nH]c1=S	77.9*	96.0	-17.1
O=C(Cc1nc2ccccc2[nH]1)c1cccs1	5.2	22.0*	.
Cc1cc(SCC(=O)Nc2ccccc2)c2ccccc2n1	.	89.0*	-31.0
O=C(NC1CCCc2ccccc21)c1cc(S(=O)(=O)N2CCCCC2)c[nH]1 (stereo unspecified)	-6.4	101.0	-44.3
Cc1ccc(-n2c(C)cc(=O)cc2C)cc1	-2.6	.	-7.1
SMILES	Mtb MbtI inh	Polio RdRp inh	Mtb MenB inh
S=c1nc(C2CC2)[nH]c2ccccc12	91.9*	98.0	11.9
O=C(O)C1CC1c1ccccc1 (stereo unspecified)	-9.9	99.0	-33.9
N#Cc1ccc(C(=O)OC2CCCCC2=O)cc1 (stereo unspecified)	10.8	102.0	1.3
Cc1cc(C)n(-c2ccc(C(=O)N3CCCSC3=Nc3ccccc3)cc2)n1	-1.8	103.0	-2.4
Cc1ccc(-n2cc(-c3ccccc3)c3c(NCCN4CCOCC4)ncnc32)cc1	-11.4	103.0	-12.7
CCOC(=O)c1ccc(N2C(=O)CC(N3CCN(Cc4ccccc4Cl)CC3)C2=O)cc1 (stereo unspecified)	-1.6	103.0	-1.5
CS(=O)(=O)c1ccc(F)cc1	1.6	103.0	7.4
O=C(O)C1C2C=CC(C2)C1C(=O)NCc1ccccc1F (stereo unspecified)	0.7	102.0	-12.3
O=c1c2cnn(-c3ccccc3)c2nc(-c2ccco2)n1-c1ccccc1	-7.0	.	.
CCc1ccc(N2C(=O)CC(Sc3nnc(N)s3)C2=O)cc1 (stereo unspecified)	100.8*	101.0	3.8
Fc1ccc(-c2nnc(Cl)c3ccccc23)cc1F	0.6	100.0	.
COc1ccc(C(CNC(=O)Cc2cc(OC)c(OC)c(OC)c2)N2CCCC2)cc1 (stereo unspecified)	-14.5	103.0	-6.7
S=c1[nH]nc(C2COc3ccccc3O2)o1 (stereo unspecified)	73.4*!	98.0	-120.5
CCOC(=O)/C=C1\NC2(CCCC2)Cc2cc(OC)c(OC)cc21	-7.1	102.0	-37.0
CCOc1ccc(NC(=O)CSc2nc3[nH]ncc3c(=O)n2-c2ccc(OC)cc2)cc1	-10.4	99.0	10.3
c1nncn1/N=C1/CCCc2nonc21	84.0*	98.0	-44.3
CCCC(C(=O)NC1CCCC1)N(C(=O)Cn1nnc(-c2ccc(C)o2)n1)c1ccccc1 (stereo unspecified)	-26.4	105.0	-37.3
N#CSc1c(Cl)nc2sccn12	64.8*	85.0*	.
FC(F)(F)CN(Cn1nc(-c2ccco2)oc1=S)Cn1nc(-c2ccco2)oc1=S	79.8	76.0*	-8.1
N#CC1(c2ccccc2)CCC(NCCCn2cnc3ccccc32)CC1 (stereo unspecified)	14.4	93.0	-13.5
COC(=O)/C=C/S(=O)(=O)c1ccc2ccccc2c1	100.9*	99.0	-1.7
